From PubChem BioAssay AID1259240 (Keith Lab, Institute of Cancer Science, University of …, 2017)
Activity calls are given as the source filed them. Cut-off read from the data, not from the text of the source: active = fold change mostly below about -2 (no sharp cut-off); inactive = mostly above about -1.8.

Assay: modulation of TERT promoter-driven luciferase – cell-based, luciferase reporter, human, primary screen (AID 1259240)
Conditions: A2780 TERT promoter luciferase reporter, 16 h; at 20 µM, fold versus average of vehicle-only wells

SMILES | fold change | outcome
C=CCNC(=O)c1onc(C)c1Cl | 1.22 (inactive) | –
CCN1CCN(C(=O)C2CCN(S(=O)(=O)c3ccc4c(c3)oc(=O)n4C)CC2)CC1 | -1.05 (inactive) | –
Cc1ccc(C)c(N2CCN(C(=O)CCCc3nnc4n5nc(C)nc5c5ccccc5n34)CC2)c1 | -1.04 (inactive) | –
Cc1ccc(S(=O)(=O)NCCOc2nc(N(C)C)nc(N3CCOCC3)n2)cc1 | -1.03 (inactive) | –
Cc1nc(SCc2c(F)cccc2Cl)c2c(=O)n(C)c(=O)n(C)c2n1 | 1.27 (inactive) | –
CN1CCN(C(=O)c2ccc3c(Cl)c4c(nc3c2)CCC4)CC1 | 1.03 (inactive) | –
CN(CC(=O)NCc1cccs1)S(=O)(=O)c1ccc2c(c1)n(C)c(=O)c(=O)n2C | 1.51 (inactive) | –
COc1ccc(S(=O)(=O)NC(C)(C)CO)cc1-c1nnc2c3ccccc3c(C)nn12 | -1.26 (inactive) | –
Cc1cc(C)cc(-c2nc(-c3cccnc3)no2)c1 | -2.32 (active) | –
CC1Cc2ccccc2N1S(=O)(=O)c1cccc2cccnc12 (stereo unspecified) | -2.15 (active) | –
CCN(Cc1ccccc1)C(=O)C1CCCN1S(=O)(=O)c1cccc2nsnc12 (stereo unspecified) | 1.58 (inactive) | –
Cc1noc(C(=O)NCC(C)C)c1Cl | -1.74 (inactive) | –
Cc1[nH]n(-c2nc3ccccc3[nH]2)c(=O)c1C=Nc1ccc(F)cc1 | – | inactive
CCN(CC)CCNc1nc2c(c(=O)[nH]c(=O)n2C)n1Cc1cccc(C)c1 | -1.42 (inactive) | –
COc1cc(C(=O)Nc2ccc3oc(-c4ccncc4)nc3c2)cc(OC)c1OC | -1.49 (inactive) | –
O=C(CCSc1nc(-c2ccc3c(c2)OCO3)cc(C(F)(F)F)n1)N1CCCCC1 | -1.15 (inactive) | –
